{"source": "PubChem BioAssay"}
{"tested_on": "Human papillomavirus type 1a protein E7 (residues 44-93)", "assay": "small molecules binding HPV E7 44-93 – biochemical, small-molecule microarray, residues 44-93, 635 nm fluorescence, primary screen (AID 1108);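 also: E7 fragment applied at 1 µg/mL in TBST for 1 h at 4 C; score combines spot fluorescence with its signal to noise ratio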", "conditions": "fluorescence 635 nm, higher = more signal"}
{"smiles": "CCOC(=O)C[C@H]1[C@H](OC(=O)c2ccccc2-c2ccccc2)[C@@H](NC(=O)c2ccccc2)c2cc(OCCCO)ccc2N1C(=O)Cc1ccc(OC)cc1", "composite z-score": -0.12}
{"smiles": "C=CCC(OC(C)=O)[C@@H]1[C@@H](N(Cc2ccc(-c3cccc(C(F)(F)F)c3)o2)C(=O)c2cccc3ccccc23)c2cc(OCCCO)ccc2N1C(=O)c1ccc(-c2ccccc2)cc1", "note": "(stereo partly specified)", "composite z-score": -0.535}
{"smiles": "C[C@H]1ON(c2ccccc2)[C@@H](c2ccccc2)[C@@H]1C(=O)N1C(=O)OC[C@@H]1c1ccccc1", "composite z-score": 0.184}
{"smiles": "COCCOC(=O)N1C(=O)[C@@]2(c3cc(C#CCNC(N)=O)ccc31)[C@H](C(N)=O)[C@H]1C(=O)O[C@H](c3ccccc3)[C@H](c3ccccc3)N1[C@@H]2c1ccc(OCCO)cc1", "composite z-score": 1.29}
{"smiles": "CCCC=C(CCC)[C@@H](NS(=O)(=O)c1cccc2cccnc12)c1ccc(C(=O)OC)cc1", "composite z-score": 0.591}
{"smiles": "CCOC(=O)C1=CC[C@@H](c2ccccc2)N(S(=O)(=O)c2ccc(C)cc2)[C@H]1C=C(C)C", "composite z-score": 1.45}
{"smiles": "C#CCNS(=O)(=O)N(C)C", "composite z-score": 0.638}
{"smiles": "O=C1O[C@H](c2ccccc2)[C@H](c2ccccc2)N2[C@H]1[C@@H](C(=O)N1CCN(c3ncccn3)CC1)[C@]1(C(=O)Nc3ccc(C#CCCO)cc31)[C@H]2c1ccc(OCCO)cc1", "composite z-score": 1.41}
{"smiles": "COCCOC(=O)N1C(=O)[C@@]2(c3cc(C#CC4(O)CCCCCC4)ccc31)[C@H](C(=O)N1CCN(c3ncccn3)CC1)[C@H]1C(=O)O[C@H](c3ccccc3)[C@H](c3ccccc3)N1[C@@H]2c1ccc(O)cc1", "composite z-score": 0.958}
{"smiles": "Cc1cc(C)c(C(O)C2C=CC3C(=O)N(c4ccccc4)C(=O)C3N2Nc2ccc([N+](=O)[O-])cc2)c(C)c1", "note": "(stereo unspecified)", "composite z-score": 1.44}
{"smiles": "Cc1ccc(S[C@]2(C(=O)O)CC(=O)N(C3CCCCC3)[C@@H]2c2ccc(CO)cc2)cc1", "composite z-score": 0.755}
{"smiles": "CCOc1cc(C(O)C2C=CC3C(=O)NC(=O)C3N2Nc2ccccn2)ccc1O", "note": "(stereo unspecified)", "composite z-score": -0.357}
{"smiles": "CC(=O)NCCCC[C@@H]1NC(=O)[C@@H]2C[C@H](C(=O)NCCCC[N+](C)(C)C)[C@H](c3cccc(OCCO)c3)N2C1=O", "composite z-score": 0.193}
{"smiles": "COc1ccc([Si](C)(C)[C@@H]2[C@@H](CC(=O)N(CCO)Cc3ccccc3)O[C@]3(C(=O)N(Cc4ccc(N5CCOC5=O)cc4)c4ccccc43)[C@H]2C)cc1", "composite z-score": 0.542}
{"smiles": "COC(=O)[C@]1(Cc2ccccc2CN=[N+]=[N-])N=C(c2ccc(OCCCO)cc2)O[C@@H]1c1ccccc1CN=[N+]=[N-]", "composite z-score": 0.0068}
{"smiles": "CN(C)C(=O)[C@]1(Cc2ccccc2N=[N+]=[N-])N=C(c2ccc(OCCCO)cc2)O[C@@H]1c1ccccc1CN=[N+]=[N-]", "composite z-score": 1.42}
{"smiles": "CC(C)(C)OC(=O)CC[C@@]1(C(=O)N2CCCCC2)N=C(c2ccc(OCCCO)cc2)O[C@@H]1c1ccccc1CN=[N+]=[N-]", "composite z-score": 1.46}
{"smiles": "CCN(CC)c1ccc(N2CC=CC34O[C@@H]5/C=C\\CCCOC(=O)C5[C@H]3C(=O)N(CCCCCO)[C@@H]4C2=O)cc1", "note": "(stereo partly specified)", "composite z-score": -0.592}
{"smiles": "[N-]=[N+]=Nc1ccccc1C[C@]1(C(=O)NCCN2CCOCC2)N=C(c2ccc(OCCCO)cc2)O[C@H]1c1ccccc1N=[N+]=[N-]", "composite z-score": 1.12}
{"smiles": "COC(=O)[C@]1(Cc2ccccc2CN=[N+]=[N-])N=C(c2ccc(OCCCO)cc2)O[C@@H]1c1ccccc1", "composite z-score": -1.61}
{"smiles": "COCCOC(=O)N1C(=O)[C@@]2(c3cc(C#Cc4ccc(OC)cc4)ccc31)[C@H](C(=O)N1CCc3cc(OC)c(OC)cc3C1)[C@H]1C(=O)O[C@H](c3ccccc3)[C@H](c3ccccc3)N1[C@@H]2c1ccc(O)cc1", "composite z-score": 1.13}
{"smiles": "COCCOC(=O)N1C(=O)[C@@]2(c3cc(C#CCCO)ccc31)[C@H](C(=O)NC[C@H](O)c1ccccc1)[C@H]1C(=O)O[C@H](c3ccccc3)[C@H](c3ccccc3)N1[C@@H]2c1ccccc1OCCO", "composite z-score": 1.43}
{"smiles": "COc1ccccc1CN1C(=O)c2ccccc2[C@@H](C(=O)NCC(C)C)[C@@H]1c1ccc(CO)cc1", "composite z-score": 1.05}
{"smiles": "C=CCN1C(=O)[C@@]2(O[C@@H](CCn3cc([C@H](O)c4ccccc4)nn3)[C@H]([Si](C)(C)c3ccc(OC)cc3)[C@H]2C)c2cc(NC(=O)c3ccc(OC)cc3)ccc21", "composite z-score": 0.795}
{"smiles": "O=C(O)[C@]1(CCS(=O)(=O)c2ccccc2)N=C(c2ccc(OCCCO)cc2)O[C@@H]1c1ccccc1", "composite z-score": 0.0626}
{"smiles": "CN(C)CCCN1C(=O)[C@@]2(Cc3ccccc31)c1ccccc1C(=O)N(Cc1ccccc1)[C@H]2c1ccc(CO)cc1", "composite z-score": 0.118}
